Reference: PubChem BioAssay AID738 (SRMLSC, 2007)
Hit rate of the full screen: of about 98,000 compounds, about 4,900 (5%) were called active. The sample as a whole holds a higher share of actives than the screen did. Unmarked numbers belong to inactive results. Rule as the data show it: active = inhibition above about 30%; inactive = the rest.

Test: yeast control strain growth suppression – counter-screen for post-Golgi transport modulator project, primary screen (AID 738)
Settings: efflux-deficient yeast background strain, growth absorbance A615, 16 h; at 10 µM; hits give high values

Row | SMILES | inhibition
1 | Cc1ccc(OCC(O)CN2CCN(CC(O)COc3ccc(C)cc3Cl)CC2)c(Cl)c1 (configuration not stated) | 94.4% (active)
2 | CCOC(=O)N1CCN(C(=O)CN(c2ccc(C)c(C)c2)S(=O)(=O)c2ccccc2)CC1 | -2.62%
3 | CCOC(=O)c1ccc(NC(=O)CSc2ncccn2)cc1 | 31.1% (active)
4 | CCN1CCN(c2ccc([N+](=O)[O-])cc2C(=O)c2ccc(Cl)cc2)CC1 | 26.2%
5 | CCCCNC(=S)NNC(=O)c1cc(C)on1 | 6.93%
6 | Cc1ccc(NC(=O)COc2ccc(-n3ccnc3)cc2)cc1Cl | 34.5% (active)
7 | O=c1c2ccccc2oc2nc3n(c(=O)c12)CCCS3 | 0.28%
8 | CC(=O)c1ccc2c(c1)c1ccccc1n2CC(C)C | 23.7%
9 | O=C(Nc1ncccn1)c1cccs1 | 5.69%
10 | Cc1cc(NC(=O)CN2CCCC(C)C2)n(-c2nc3ccccc3s2)n1 (configuration not stated) | 19.3%
11 | Fc1ccccc1/C=C1\CCCC2=C1Nc1ncnn1C2c1ccccc1F (configuration not stated) | 35.8% (active)
12 | CCc1ccccc1N(CC(=O)N1CCN(c2ccccc2F)CC1)S(C)(=O)=O | 3.45%
13 | Cn1c(=O)n(C)c2cc(/C=N/NC(=O)c3cccc(Br)c3)ccc21 | -10.6%
14 | CCN(CC)c1ccc(/C=N/Nc2nc(C)cc(=O)[nH]2)cc1 | -2.13%
15 | Cc1ccccc1OCC(=O)Nc1ccc(N2CCN(C(=O)C(C)C)CC2)c(Cl)c1 | 6.6%
16 | O=C(Cn1cc2c(n1)CCCCC2)NCCN1CCOCC1 | -2.81%
17 | COc1ccc(Oc2coc3cc(OC(=O)c4cncc(Br)c4)ccc3c2=O)cc1 | -3.94%
18 | COC(=O)c1c(NC(=O)c2cccs2)sc2c1CCCC2 | 10.9%
19 | CN(CC#CCC(c1ccccc1)c1ccccc1)C(C)(C)C | 15.3%
20 | COc1ccc(-c2nc(CCNC(=O)c3ccc(Br)o3)cs2)cc1 | 36.5% (active)
21 | CS(=O)(=O)NCc1ccc(C(=O)NCc2ccccc2)cc1 | 8.59%

Row | SMILES | inhibition
22 | C=CCn1c(-c2ccc3[nH]c(C)c(C)c3c2)n[nH]c1=S | 3.87%
23 | COc1ccc(Cl)cc1C(=O)NCC#N | 18.5%
24 | NC(=O)N1CCCC1C(=O)Nc1ccc(Cl)c(Cl)c1 (configuration not stated) | -1.15%
25 | Cc1cccc(N2C(=O)C3C(c4ccccc4)OC4(C(=O)c5ccccc5C4=O)C3C2=O)c1 (configuration not stated) | -14.2%
26 | Cc1cccc2cc(CN(Cc3ccc4c(c3)OCO4)Cc3nnnn3C3CCCC3)c(=O)[nH]c12 | 20.4%
27 | COc1ccccc1-c1cc(C(=O)N2CCCCC2)no1 | 13.9%
28 | CC(CNc1ccc([N+](=O)[O-])cc1)NC(=O)c1ccccc1Br (configuration not stated) | 1.54%
29 | Cc1ccc(Oc2ccc(N)cc2)cc1 | 28.3%
30 | COc1ccc(C(=O)Nc2cc(C)ccc2NC(=O)COc2ccccc2)cc1 | -12.5%
31 | Cc1[nH]n(-c2ccccc2)c(=O)c1CCOC(=O)c1ccc(C(F)(F)F)cc1 | 33.5% (active)
32 | OC(COc1ccc2c(c1)CCC2)CN1CCN(c2cccc(Cl)c2)CC1 (configuration not stated) | 82.4% (active)
33 | Cc1ccc(C(=O)NC2CCN(C(=O)N3CCOCC3)CC2)cc1 | 7.51%
34 | CN(C(=O)CSc1nnnn1-c1ccccc1)C1CCCCC1 | 38% (active)
35 | CN(Cc1ccccc1)C(=O)CCNC(=O)Cn1cnc2ccccc2c1=O | 32.8% (active)
36 | CC1=CC(C)(C)N(C(=O)CSc2nccn2C)c2cc(C)ccc21 | 1.07%
37 | COc1ccc(-c2cc(C(F)(F)F)nc(NCc3cccnc3)n2)cc1 | 26.7%
38 | O=C(CCn1c(=O)[nH]c2ccccc2c1=O)NCCCN1CCN(c2cccc(Cl)c2)CC1 | 1.72%
39 | CC(=O)c1cccc(NC(=O)C2CCCN2S(=O)(=O)c2cccc3nsnc23)c1 (configuration not stated) | 18.2%
40 | CCN(CC)c1nc(-c2ccccc2)cc(C(F)(F)F)c1C#N | 13.7%
41 | CN1CCN(S(=O)(=O)c2ccc(N3CCN(S(=O)(=O)c4cccs4)CC3)nc2)CC1 | 4.14%
42 | O=S(=O)(c1ccc(OCC(O)CN2CCN(c3ccccc3Cl)CC2)cc1)N1CCOCC1 (configuration not stated) | -0.44%

Row | SMILES | inhibition
43 | Cc1cc(C)n(-c2c(F)c(F)c(COC(=O)c3ccccc3)c(F)c2F)n1 | 25.1%
44 | COc1ccc(/C(O)=C2\C(=O)C(=O)N(Cc3ccco3)C2c2ccc(OC)cc2OC)cc1 (configuration not stated) | -3.5%
45 | S=C(NCc1cccs1)Nc1ccc(Cl)cc1 | 1.15%
46 | CC(C)(C)Cc1nnc(NC(=O)c2cc(-c3ccccc3)nc3ccccc23)s1 | 9.13%
47 | COc1ccc(C(=O)N2CCc3cc(OC)c(OC)cc3C2c2cccc([N+](=O)[O-])c2)cc1 (configuration not stated) | 20%
48 | Cc1ccc(SCC2=NNC(=O)C2)cc1 | -3.86%
49 | Cc1cc(C)cc(OCc2nnc(SCC(=O)Nc3ccccc3)o2)c1 | -1.36%
50 | Cc1ccc(SCc2cc(=O)[nH]c(N3CCCCC3)n2)cc1 | 7.96%
51 | CCCn1nnnc1NC(=O)COc1ccc(Cl)cc1C | 4.96%
52 | Cc1noc(C)c1S(=O)(=O)N(CC(=O)Nc1ccc2c(c1)OCCO2)c1ccc(C(C)C)cc1 | 36.1% (active)
53 | CCOC(=O)c1c(NC(=S)NC(=O)c2ccco2)sc2c1CCCC2 | 3.33%
54 | COc1ccc(-c2n[nH]c(C)c2-c2ccc(OC)c(OC)c2)c(O)c1 | 15%
55 | CCCn1c(C(O)c2cc(OC)ccc2OC)nc2ccccc21 (configuration not stated) | 17.6%
56 | COc1ccc(COC(=O)c2n[nH]c3ccccc23)cc1F | 37.5% (active)
57 | CN1CCN(C(=O)C2C3C=CC(C3)C2C(=O)O)CC1 (configuration not stated) | 36.6% (active)
58 | CCOC(=O)C1CN(S(=O)(=O)c2ccc(F)cc2)C1 | -2.08%
59 | Cc1cccc(NC(=O)CN2CCCN(S(=O)(=O)c3ccc(Br)s3)CC2)c1 | 41.2% (active)
60 | O=S(=O)(O)c1nc2ccccc2n1Cc1ccc(Cl)cc1 | 2.95%
61 | COc1ccc2[nH]c3ccc(OC)cc3c2c1 | 8.06%
62 | Cc1c(C(=O)NCc2ccccc2)cnn1-c1ccccc1 | 9.12%
